Screening data: PubChem, several laboratories
Only some compounds are listed: those with a hit (about 6.7% of all), similar ones and a draw of the others.
BoNT F protease = inhibitors of Botulinum neurotoxin F light chain protease | Multiplex microsphere protease cleavage assay, flow cytometry | inhibition, % at 10 µM | 360,000 compounds, 0.22% hits | AID 588497; in the data active means inhibition above about 35%, passing the limit was not always enough; inconclusive means no clear call, values can overlap the other calls; further: plate controls were buffer without enzyme for full effect and enzyme alone for no effect
BoNT-A LC inh2 = inhibitors of Botulinum neurotoxin A light chain protease. multiplex microsphere protease substrate cleavage, flow cytometry. inhibition, % at 10 µM. 360,000 compounds, 0.17% hits. AID 588499; further: plate controls were buffer without enzyme for full effect and enzyme alone for no effect
GDH-TPI inh = GDH-TPI coupled enzyme inhibition counter-screen. GDH-TPI coupled enzyme counterscreen, NADH absorbance. inhibition, % at 4.8 µM. 360,000 compounds, 1.2% hits. AID 588335; in the data active means inhibition above about 30%;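 further: 0% = DMSO wells and 100% = wells lacking the enzyme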
Mtb FBA inh = Mtb fructose-bisphosphate aldolase inhibition | P9WQA3 | purified M. tuberculosis FBA, fluorescence read-out | inhibition, % at 1 µM | 360,000 compounds, 2.3% hits | AID 588726; in the data active means inhibition above about 27%;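 further: 0% = vehicle and 100% = reference inhibitor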
Bead autofluor = flagged as autofluorescent in microsphere protease counterscreen; compound autofluorescence counterscreen, microsphere flow cytometry; hits give high values; fluorescence intensity (test concentration not listed); 360,000 compounds, 3.1% hits; in the data active means fluorescence intensity above about 16000; inconclusive means no clear call, values can overlap the other calls
Anthrax LF inh2 = inhibitors of Bacillus anthracis lethal factor protease. P15917. multiplex microsphere protease cleavage assay, LF. inhibition, % at 10 µM. 360,000 compounds, 0.12% hits. AID 588501; further: plate controls were buffer without enzyme for full effect and enzyme alone for no effect
Target sequence (P15917 whole entry, looked up): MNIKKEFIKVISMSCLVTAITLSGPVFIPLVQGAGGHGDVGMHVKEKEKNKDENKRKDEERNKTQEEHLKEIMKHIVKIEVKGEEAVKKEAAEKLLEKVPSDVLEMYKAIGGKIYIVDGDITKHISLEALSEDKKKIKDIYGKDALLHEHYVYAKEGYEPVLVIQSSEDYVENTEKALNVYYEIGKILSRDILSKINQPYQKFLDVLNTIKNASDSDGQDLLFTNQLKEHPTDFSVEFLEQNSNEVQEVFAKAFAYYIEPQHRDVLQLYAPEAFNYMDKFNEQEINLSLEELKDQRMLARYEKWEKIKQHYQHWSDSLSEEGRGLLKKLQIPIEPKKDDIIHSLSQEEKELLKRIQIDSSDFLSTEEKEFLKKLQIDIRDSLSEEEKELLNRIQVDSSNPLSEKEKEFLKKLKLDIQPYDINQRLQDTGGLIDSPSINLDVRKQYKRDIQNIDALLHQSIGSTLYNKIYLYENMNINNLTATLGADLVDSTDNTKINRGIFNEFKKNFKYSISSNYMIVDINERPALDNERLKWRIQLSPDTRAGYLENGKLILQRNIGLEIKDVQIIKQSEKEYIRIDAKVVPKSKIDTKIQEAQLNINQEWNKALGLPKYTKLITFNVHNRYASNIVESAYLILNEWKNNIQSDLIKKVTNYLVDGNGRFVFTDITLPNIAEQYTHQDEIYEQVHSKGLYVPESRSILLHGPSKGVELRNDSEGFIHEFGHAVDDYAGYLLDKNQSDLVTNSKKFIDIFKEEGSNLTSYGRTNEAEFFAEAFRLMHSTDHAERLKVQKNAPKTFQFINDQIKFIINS
Numbers without * were called inactive; ? = inconclusive; nt = no result given; + = active, no number. Unless noted, no stated cut-off is given here; in the data, active means inhibition above about 30%; inconclusive means no clear call, values can overlap the other calls; inactive means below that.

SMILES	BoNT F protease	BoNT-A LC inh2	GDH-TPI inh	Mtb FBA inh	Bead autofluor	Anthrax LF inh2
C=CCc1ccccc1OCC(O)CN1CCN(c2ccc(OC)cc2)CC1 (stereo not drawn)	-7.3	?	14.8	0.3	23665*	-5.1
Cc1csc(=NC(=O)c2ccccc2)n1Cc1ccco1	-22.2	-1.6	11.3	-4.7	11640	-3.3
CCCCNc1c(-c2ccc(OC)c(Sc3ccc(OC)cc3)c2)nc2ccccn12	-8.3	-1.0	13.8	28.1*	4161	-10.8
CCCCn1nc(C(=O)Oc2ccc3c(C)cc(=O)oc3c2)c2ccccc2c1=O	-3.6	-0.3	4.0	+	2536	1.8
O=C(NCc1ccccc1)Nc1nnc([C@@H]2C[C@H](O)[C@@H](CO)O2)s1	-4.5	0.3	-1.8	-1.2	3413	-3.1
COc1ccc(N(C)S(=O)(=O)c2cccc3cccnc23)c(OC)c1	1.0	-1.1	10.6	2.1	16783*	-0.7
O=C(Cn1c(C(F)(F)F)nc2ccccc21)OCC(=O)c1c[nH]c2ccccc12	-9.4	57.1*	5.5	-0.5	4605	19.9
COc1ccc(C(=O)CSc2nc(N)nc(SC)c2C#N)cc1	9.9	5.9	-1.9	0.4	19201*	-2.9
c1coc(CNc2ncnc3nc[nH]c23)c1	3.4	-0.1	8.8	4.8	4887	1.8
CS(=O)(=O)N(CC(=O)N1CCCC1)c1cc(Cl)c(Cl)cc1Cl	2.3	2.6	-0.4	-2.3	22315*	-2.2
O=Cc1cccn1Cc1ccc(Cl)cc1Cl	-3.0	0.4	3.7	4.7	23592*	-2.3
O=C(Nc1ccccc1F)c1ccccc1C(=O)Nc1ccccc1F	?	3.0	-20.0	1.2	3491	2.8
COc1ccc2occ(C(=O)c3ccc(N)cc3)c2c1	?	-1.6	20.7	1.0	4625	-1.6
O=C(c1ccc2c(=O)n3c(nc2c1)CCCCC3)N1CCN(C(c2ccccc2)c2ccccc2)CC1	-1.3	-0.4	11.7	3.1	23040*	3.7
COc1ccc2[nH]c(C(=O)N/N=C/c3ccc(OC)c(O)c3)cc2c1	-7.6	-2.0	48.5*	-0.1	3720	2.9
Cc1sc2ncnc(NCC(O)c3ccccc3)c2c1C (stereo not drawn)	-1.3	0.2	0.8	-0.2	5659	0.5
COc1ccc(-c2oc3cccnc3c2-c2ccc(OC)nc2)cc1	-0.2	0.7	7.6	138.8*	3377	6.2
O=c1cc(-c2ccccc2)nc2c(-c3ccccc3)c(C(F)(F)F)[nH]n12	nt	nt	10.0	+	nt	nt
COc1cccc(CN2C(=O)CCC2(C)C(=O)NC2CCCCC2)c1 (stereo not drawn)	-6.9	0.3	-0.5	3.0	4481	-6.7
COc1ccccc1NS(=O)(=O)c1cccc(C(=O)N/N=C/c2ccc(N3CCOCC3)cc2)c1	4.5	1.4	34.4*	0.9	9965	1.6
Cc1ccnc(-n2c(C)cc(C=C3C(=O)N(C)C(=S)N(C)C3=O)c2C)c1	11.3	31.6*	16.7	-0.9	3236	26.2
Cc1ccc(-c2noc(CNc3ccccc3)n2)cc1	-0.7	?	-1.0	-1.4	21856*	-2.7
Cc1onc(-c2ccccc2)c1C(=O)N1CCCSC1=Nc1ccccc1	-6.6	0.0	13.4	4.4	3264	1.9
O=C(Nc1ccc(Cl)cn1)C1CCCN1S(=O)(=O)c1ccc(Cl)cc1 (stereo not drawn)	-6.8	0.3	5.0	-1.6	10844	0.1
CCOC(=O)Cc1c(C)nc2c(-c3ccccc3)c(C)nn2c1C	4.0	0.3	17.4	0.6	4932	-3.2
SMILES	BoNT F protease	BoNT-A LC inh2	GDH-TPI inh	Mtb FBA inh	Bead autofluor	Anthrax LF inh2
Cc1ccc(NC(=O)N/C=C/c2ccco2)c(C)c1	2.2	2.4	11.7	-1.1	16016	1.6
CNC(=O)NC(=O)C(OC(=O)CCNS(=O)(=O)c1ccccc1)c1ccccc1 (stereo not drawn)	-70.3	-41.6	-13.8	-2.9	18283*	-10.3
COc1ccc(OC)c(N=C2C(=O)Nc3ccccc32)c1	-4.1	?	-3.9	-2.0	21377*	-7.9
Nc1nnc(Cc2c[nH]c3ccccc23)s1	-2.7	1.4	-3.8	-8.8	23973*	2.0
CCc1cc(=O)oc2cc(OC(C)C(=O)N3CC[C@@]4(O)CCCC[C@H]4C3)ccc12 (stereo partly drawn)	3.1	0.0	4.9	17.1	4834	1.2
CC1=C(C#N)c2nc(N)c(C#N)c(C)c2/C1=C\c1ccc(-c2ccccc2C(=O)O)o1	13.6	3.1	10.6	-5.7	4396	0.7
O=C(CCCn1c(SCc2ccccc2F)nc2ccccc2c1=O)NCC1CCCO1 (stereo not drawn)	-8.4	-1.0	5.0	1.6	4461	-0.6
O=C(NCc1ccccc1)c1ccc(=O)oc1	?	-1.5	104.1*	0.3	3572	-8.4
O=C(c1ccccc1F)c1cn(CC(=O)N2CCCCC2)c2ccccc12	-14.9	-9.8	0.6	0.0	24432*	-1.7
O=C(NCCO)/C(=C/c1ccc(Br)cc1)NC(=O)c1cccs1	-0.3	-2.1	11.8	0.1	23982*	-0.7
Cc1ccc2nc(C3CCN(CC(=O)Nc4ccc5c(c4)OCCO5)CC3)[nH]c2c1	-3.5	0.5	1.9	-1.2	23511*	-1.2
Cc1csc2ncc(C(=O)N3CCc4ccccc43)c(=O)n12	-11.6	-0.8	51.9*	4.8	5723	-2.0
COc1cc(CCCN2C(=O)C(=O)NC[C@@H]2CCCCN)cc(OC)c1OC	-8.0	-0.5	2.7	-2.6	3913	1.5
CN(C)c1ccnc(SCc2ccccc2Cl)c1C#N	-9.5	-6.1	4.9	-4.9	22367*	-1.9
COc1ccc(-c2ccc(C(=O)NCc3ccc(F)c(F)c3)c3occc23)c(C)c1	-9.6	-0.6	3.6	10.5	3503	-6.0
COC(=O)[C@H]1[C@@H](C)N(Cc2ccccc2)C(=O)N[C@H]1c1ccccc1	3.6	0.5	5.3	4.2	3897	-5.8
Nc1ccc(-c2nnn(Cc3ccccc3)n2)cc1	-1.2	-4.6	17.4	0.3	3984	9.4
COc1ccc(-c2nc(C#N)c(N3CCN(c4cccc(Cl)c4)CC3)o2)cc1OC	0.9	-0.7	8.7	-0.2	5251	1.5
CCn1c(C)csc1=NC(=O)c1ccccc1O	3.9	-0.1	37.5*	-0.2	8870	-2.2
CC(C)C(NC(=O)c1ccc2c(c1)OCO2)C(=O)N/N=C\c1ccco1 (stereo not drawn)	-1.8	-0.9	-1.4	-1.8	12806	0.2
CS(=O)(=O)Nc1ccc(C2=NN(C(=O)c3ccco3)C(c3cccc(F)c3)C2)cc1 (stereo not drawn)	-0.7	-0.4	31.4*	2.9	2545	1.7
O=C(O)C1CCCN(S(=O)(=O)Cc2ccccc2)C1 (stereo not drawn)	6.4	1.2	-14.0	-2.4	3611	-11.6
Cc1ccc(CNC(=O)CCc2nc3ccccc3c(=O)[nH]2)cc1	16.5	0.1	-4.0	-1.3	4272	1.2
